UCHL1 inh: inhibitors of human UCHL1 deubiquitinase; Ubiquitin carboxyl-terminal hydrolase isozyme L1 (Homo sapiens), P09936; purified UCHL1, Ub-rhodamine cleavage fluorescence; inhibition, % at 20 µM; actives 0.2% (n = 47,000); AID 1645859, 2021
OTUD3 block: inhibitors of human OTUD3 deubiquitinase. actives 0.7% (n = 47,000). purified OTUD3, Ub-rhodamine fluorescence, 2 h. AID 1645858, 2021. inhibition, % at 25 µM
USP7 inh: inhibitors of human USP7 deubiquitinase; Ubiquitin carboxyl-terminal hydrolase 7 (Homo sapiens), Q93009; purified USP7, Ub-rhodamine cleavage fluorescence; inhibition, % at 20 µM; actives 0.3% (n = 47,000)
Of the large screens only hits and unclear results are named; the others gave an inactive call. Rows were chosen to be rich in hits. Some 1.1% of all compounds tested hit in one or more screens of this group. Rule as the data show it: active = inhibition above about 30%; inactive = the rest.

CS(=O)(=O)N1CCN(c2ccccc2NC(=O)COc2ccc(Br)cc2)CC1	USP7 inh 63
Cc1cc(C)c(C#N)c(N2CCN(S(=O)(=O)Cc3ccccc3)CC2)n1	none (no result: USP7 inh)
CSc1ncccc1C(=O)NC1(O)C(=O)c2ccccc2C1=O	UCHL1 inh 34
Cc1ncccc1NC(=O)c1ncn2c1CN(CC1CC1)S(=O)(=O)c1ccccc1-2	none
COc1ccc(C2CC(c3ccccc3)N(C(=O)C3CC3)c3ncnn32)cc1 (stereo not given)	none
Cc1nn(CC(=O)NCC2CCCCC2)c(C)c1S(=O)(=O)N(C)C	none
COc1cc(C(=O)OCc2csc(-c3ccccc3)n2)cc(Cl)c1OC	none
Cc1cc(Cl)ccc1NC(=O)c1cc(-c2ccncc2)n[nH]1	none
COc1ccc(OC)c(NC(=O)c2sc(-c3ccccc3)nc2C)c1	OTUD3 block 48
C[C@@H]1CO[C@@H]2C3=C(C(=O)C=CC3=O)[C@H]3OC(=O)[C@@H]4CCC5[C@@H]1CCC52C34 (stereo not given in full)	OTUD3 block 59
CO[C@H]1CC[C@H](O)c2c1oc1c3c4c(c(O)c1c2=O)-c1c(cc2c(Cl)c(C)n(N)c(=O)c2c1O)C[C@@H]4OCO3	OTUD3 block 44
COc1ccccc1/C=C/C(=O)Nc1nc2n(n1)C(c1ccc(Cl)cc1)CC(=O)N2 (stereo not given)	OTUD3 block 37
CCc1ccc(OC(=O)c2ccc(CC)cc2)cc1	none
COc1ccc(C2CC(=O)Nc3ccc4ccccc4c32)c(OC)c1OC (stereo not given)	none
Cc1cc(NC(=O)Cn2c(=O)n(CCCCC(=O)NCc3ccco3)c(=O)c3ccccc32)ccc1Br	none
O=C(NCc1ccccc1)Nc1cccn2nc(C3CC3)nc12	none
COc1cccc(NC(=O)CCc2nnc3n(CCCOC(C)C)c(=O)c4ccccc4n23)c1	OTUD3 block 37 (no result: USP7 inh)
CCN1CC2(CC1=O)CN(C(C)=O)CCN(C(=O)NCc1cccc(OC)c1)C2 (stereo not given)	none
O=C(Nc1ccc(F)cc1)NC1CCc2ncc(C(F)(F)F)n2C1 (stereo not given)	none
COc1ccccc1CNC(=O)c1c(O)c2cnn(-c3cccc(C)c3)c2[nH]c1=O	none
CC(=O)c1cccc(NC(=O)c2sc(-c3ccccc3)nc2C)c1	none
COc1cc(C(=O)OCc2csc(-c3ccccc3)n2)ccc1OCC(=O)Nc1ccc(F)cc1	OTUD3 block 36
Cc1ccc(OCC(=O)N2CC(C(N)=O)Oc3ccccc32)c(C)c1 (stereo not given)	none
COc1cc2c(cc1OC)-c1cc(NCC(C)C)nc(=O)n1CC2	none
O=C(CC1C(=O)Nc2nc(-c3ccc(Cl)cc3)nn21)Nc1ccc2c(c1)OCCO2 (stereo not given)	none
Cc1ccc(NC(=O)Cn2c(=O)n(CC(=O)NCc3ccco3)c(=O)c3ccccc32)cc1C	OTUD3 block 41
CCN1CC[C@@]2(C(=O)N3CCCC3)CCN(C(=O)c3ccc(Cl)cc3)CC[C@@H]12	none (no result: USP7 inh)
COc1cc2c(cc1OC)-c1cc(NCc3cc(OC)c(OC)c(OC)c3)nc(=O)n1CC2	OTUD3 block 41
O=C(NCc1ccco1)c1nc(-c2ccc3cc[nH]c3c2)no1	none
O=C(CCCCn1c(=O)[nH]c2ccccc2c1=O)Nc1cccc(Cl)c1	USP7 inh 30
O=C(Nc1ccc(F)cc1)Nc1ccccc1OCc1cc(=O)n2ccccc2n1	OTUD3 block 33
CCC(=O)Oc1ccc(/C=C(\C#N)c2nnc3n2CCCCC3)cc1	none
CCCN1C(=O)C2C(C(=O)Nc3ccc(Oc4ccccc4)cc3)C3C=CC2(O3)C1C(=O)NC1CCCCC1 (stereo not given)	none
COc1cc2c(C#N)c(N3CCCC3)nc3c2c(n1)NC(C)(c1ccc(-c2ccccc2)cc1)N3 (stereo not given)	USP7 inh 35
CCOc1ccccc1C1CC(=O)Nc2ccc3ccccc3c21 (stereo not given)	UCHL1 inh 89
CN(C)c1cc(C(=O)NCCN2CCOCC2)nc2ccnn12	none
COc1ccc(NC(=O)N2CCCC(CN3CCc4ccccc4C3)C2)cc1OC (stereo not given)	none
CC(C)Cc1nc(SCC(=O)Nc2ccc3c(c2)OCO3)c2c(=O)n(C)c(=O)n(C)c2n1	none
O=C(Nc1ccc2c(c1)OCCO2)Nc1ccccc1OCc1cc(=O)n2ccccc2n1	none
Cc1ccc(S(=O)(=O)N2CCC(c3c(C)[nH]c4ccccc34)CC2)cc1	none
O=C(Nc1ccc(-c2cn3ccsc3n2)cc1)c1ccc(Cl)c([N+](=O)[O-])c1	USP7 inh 54
CC(=O)C1=C(O)[C@@]2(O)C(=O)c3c(c(C)c4ccc(C)c(O)c4c3O)C[C@H]2[C@@H](N)C1=O	UCHL1 inh 53, OTUD3 block 51, USP7 inh 50
CS(=O)(=O)N1CCN(c2ccc(NC(=O)COc3ccccc3)cc2)CC1	none
CC1=C(C)C(c2c(-c3ccc(C)cc3)[nH]c3ccccc23)N(C(C)(C)C)C1=O (stereo not given)	USP7 inh 32
Cc1nc(C(=O)NC2(O)C(=O)c3ccccc3C2=O)cs1	none
Cc1ccc2[nH]c(=O)c(-c3noc(CCC(=O)NC4CCCC4)n3)cc2c1	none
CNC1CCc2cc(OC)c(OC)c(OC)c2-c2ccc(N3CCN(C)CC3)c(=O)cc21 (stereo not given)	none
Cc1ccc2cc(-c3noc(CCC(=O)NC4CCCC4)n3)c(=O)[nH]c2c1	USP7 inh 41
Cc1ccc(C(=O)Nc2c(C(=O)N3CCN(c4ccccc4)CC3)[nH]c3ccccc23)cc1	OTUD3 block 46
COc1ccccc1-c1nc2c3c(C)c(C)n(-c4ccc(Br)cn4)c3ncn2n1	none
O=C(/C=C/c1ccco1)Nc1nc2n(n1)C(c1ccccc1)CC(=O)N2 (stereo not given)	none
CC(C)OCCCn1c(=O)c2ccccc2n2c(CCC(=O)NCc3ccccn3)nnc12	none
COc1ccc2c(C)c(CCC(=O)N3CC[C@@]4(O)CCCC[C@H]4C3)c(=O)oc2c1C	none
COc1cc2c(=O)n(CCC(=O)NCc3ccco3)c(=O)n(CC(=O)Nc3c(C)cccc3C)c2cc1OC	OTUD3 block 50
Cc1ccc([N+](=O)[O-])cc1S(=O)(=O)Nc1cc2sc(=O)oc2c2ccccc12	OTUD3 block 33
O=C(CCCCCn1c(=O)[nH]c2ccccc2c1=O)Nc1ccccc1Br	none
CC(C)OCCCN1C(=O)C2C(C(=O)Nc3ccc(Oc4ccccc4)cc3)C3C=CC2(O3)C1C(=O)NC1CCCCC1 (stereo not given)	OTUD3 block 33
Cc1ccc(-c2cn3ccsc3n2)cc1	none
CS(=O)(=O)c1ccccc1CN1CCC(N(Cc2cccnc2)C(=O)c2ccco2)CC1	none
O=C(c1cnc2ccccc2c1)N1C[C@H]2CC[C@@H](Nc3cnccn3)[C@H]2C1	none
COc1ccc2c(C)c(CC(=O)N3CCC[C@H]3C(=O)O)c(=O)oc2c1C	OTUD3 block 32
COc1ccccc1NS(=O)(=O)c1cc([N+](=O)[O-])ccc1NCC1COc2ccccc2O1 (stereo not given)	none
Cc1ccc(C(=O)Nc2c(C(=O)N3CCN(c4cccc(C)c4)CC3)[nH]c3ccccc23)cc1	none
Cc1ccc(Cl)cc1NC(=O)Cn1c(=O)n(CCC(=O)NCc2ccco2)c(=O)c2ccccc21	none

Assay outcomes: PubChem, Buhrlage Lab, Dana-Farber Cancer Institute and Novartis Institutes for BioMedical Research (Cambridge, Mass)
